Data as given in PubChem BioAssay.

What follows are compounds tested against PEG-3 (UniProt Q6IN02) (assay: Peg3 promoter luciferase inhibitors, potency, dose response, cell-based, HeLa, CREF/GAPDH counter-screen panel (AID 624167)). Settings: CREF/GAPDH counter-screens; HeLa PEG-Prom luciferase reporter, overnight, run 1, dose range 1, at 100 µM (top of the series) unless noted.
Chain of PEG-3 (Q6IN02 whole entry, looked up): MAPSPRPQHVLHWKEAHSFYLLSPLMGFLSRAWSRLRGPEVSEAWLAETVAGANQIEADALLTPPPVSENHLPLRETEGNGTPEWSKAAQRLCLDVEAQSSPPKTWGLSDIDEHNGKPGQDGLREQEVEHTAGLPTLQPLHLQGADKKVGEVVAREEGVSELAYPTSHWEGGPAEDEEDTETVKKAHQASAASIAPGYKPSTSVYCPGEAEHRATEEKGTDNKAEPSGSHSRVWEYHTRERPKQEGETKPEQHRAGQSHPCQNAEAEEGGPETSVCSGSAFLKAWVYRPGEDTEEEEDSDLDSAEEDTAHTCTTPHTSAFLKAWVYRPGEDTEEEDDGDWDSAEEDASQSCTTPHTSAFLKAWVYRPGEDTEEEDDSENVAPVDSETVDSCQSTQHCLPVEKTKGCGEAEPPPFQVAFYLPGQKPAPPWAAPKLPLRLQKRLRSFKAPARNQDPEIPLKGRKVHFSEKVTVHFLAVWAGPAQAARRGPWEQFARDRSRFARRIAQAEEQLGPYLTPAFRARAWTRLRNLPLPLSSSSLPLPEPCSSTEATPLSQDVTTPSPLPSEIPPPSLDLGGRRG

How did the inhibition turn out when `O=C(Nc1ccc(-c2nc3ccccc3o2)cc1)c1ccc(N2CCOCC2)c([N+](=O)[O-])c1` was run?
Its inhibition is 17.1%.

With `Cc1cc(Br)ccc1NC(=O)CN1C(=O)C2C3CC(c4ccccc4)C(C3)C2C1=O` (stereo not given) as the compound, how does the inhibition read?
Its inhibition is 99.9%.

With `O=C(NC(c1ccc(F)cc1)c1ccc2ccccc2n1)C1CCN(Cc2cccc(C(F)(F)F)c2)CC1` (stereo not given) as the compound, how does the inhibition read?
Its inhibition is 91.2%.

Which inhibition does the source give for `O=C(CCCN1C(=O)/C(=C/c2ccccc2Cl)SC1=S)NNC(=O)c1ccccc1Cl` here?
The inhibition was 100%.

For `NC(c1csc(Nc2nccc(C(F)(F)F)n2)n1)C1CCCCC1` (stereo not given), which inhibition is on record?
The inhibition was 98.2%.

For `COc1ccc(S(=O)(=O)N2c3ccccc3OCC2c2ccccc2)cc1` (stereo not given), which inhibition is on record?
The inhibition was -135%.

`COc1ccc(CC(N)c2csc(NC(=O)Nc3ccccc3C(C)(C)C)n2)cc1` (stereo not given) was tested. Which inhibition did it give?
Its inhibition is 102%.

How did the inhibition turn out when `O=S(=O)(NC1CC(NS(=O)(=O)OCC(Cl)(Cl)Cl)C2CCCCC12)OCC(Cl)(Cl)Cl` (stereo not given) was run?
Its inhibition is 102%.

Which inhibition does the source give for `CCCN(CCC)CCCNC(=S)Nc1ccc2nc(N3CCCC3)cc(C)c2c1` here?
The inhibition was 99.6%.

Which inhibition does the source give for `COc1cc(C=NO)nc(-c2ccccn2)c1` here?
The inhibition was 71.9%.

With `CC(C)NC(=O)NC(=O)COC(=O)c1c2c(nc3ccccc13)CCC2` as the compound, how does the inhibition read?
Its inhibition is 101%.

With `CC(=O)NC(c1ccc(C)cc1)c1cc(Cl)c2cccnc2c1O` (stereo not given) as the compound, how does the inhibition read?
Its inhibition is 88.1%.

How did the inhibition turn out when `COCCn1c(C)cc(C(=O)CSc2nnc3ccccn23)c1C` was run?
Its inhibition is 98.8%.

`O=C(O)c1ccc(N/N=C/c2ccc(OC(=O)c3ccccc3Cl)cc2)cc1` was tested. Which inhibition did it give?
The inhibition was 99.2%.

With `CC(=O)c1ccc(Nc2nc(C(N)Cc3ccc(Cl)cc3)cs2)cc1` (stereo not given) as the compound, how does the inhibition read?
Its inhibition is 99.5%.

Which inhibition does the source give for `O=C(Cc1csc(Nc2nc(=S)[nH]c3ccccc23)n1)NCc1ccccc1Cl` here?
The inhibition was -6.11%.

For `COC(=O)c1cn(NC(=O)c2cc([N+](=O)[O-])ccc2F)c(=O)c2ccccc12`, which inhibition is on record?
The inhibition was 95.3%.

With `COc1ccc2sc3cccc(NCCN(C)C)c3c(=O)c2c1` as the compound, how does the inhibition read?
The inhibition was 98%.

Which inhibition does the source give for `O=C(Nc1ccccc1N1CCOCC1)c1cc(-c2ccncc2)nc2ccccc12` here?
Its inhibition is 93.7%.

Which inhibition does the source give for `CC(=O)c1cccc(-c2csc3ncnc(Sc4nnnn4C)c23)c1` here?
Its inhibition is 99.4%.

`Cc1cc(C)c2nc(N(CCCN(C)C)C(=O)c3ccc(S(=O)(=O)N4CCCCCC4)cc3)sc2c1` was tested. Which inhibition did it give?
Its inhibition is 102%.

`CN[C@H]1C[C@H]2c3[nH]c4ccc(-c5cccc(C)c5)cc4c3CCN2C[C@H]1[C@H](C)O` was tested. Which inhibition did it give?
Its inhibition is 99%.

Which inhibition does the source give for `Cc1ccc(CC2(OCCN(C)C)CCC(C(C)(C)C)CC2)cc1` (stereo not given) here?
Its inhibition is 99.6%.

`Cc1nc(-c2ccc(F)cc2)c(CC(=O)N(C)CC(=O)Nc2ccc(Cl)c(C(F)(F)F)c2)s1` was tested. Which inhibition did it give?
The inhibition was 99.8%.

Which inhibition does the source give for `COc1cccc(/C=N/NC(=O)c2c(-c3ccccc3)noc2C)c1O` here?
Its inhibition is 33.5%.

Which inhibition does the source give for `CC1(C)CC(NC(=O)c2sc3cc(Cl)ccc3c2Cl)CC(C)(C)N1` here?
Its inhibition is 99.4%.

For `CC1(C)CC(NC(=O)c2cccc(S(=O)(=O)N(Cc3ccccc3)c3ccccc3)c2)CC(C)(C)N1`, which inhibition is on record?
Its inhibition is 101%.

With `CCCCCCCCCC[N+](C)(C)CC/C=C1/c2ccccc2Sc2ccc(Cl)cc21` as the compound, how does the inhibition read?
The inhibition was 99.8%.

How did the inhibition turn out when `NC1=NC[C@H](Cc2ccccc2)N1CCc1cc(C(F)(F)F)cc(C(F)(F)F)c1` was run?
Its inhibition is 101%.

`COc1cccc(NC(=O)Nc2cccc(C(=O)O)c2)c1` was tested. Which inhibition did it give?
The inhibition was 87%.

With `O=S(=O)(Nc1cccc2ncccc12)c1cccs1` as the compound, how does the inhibition read?
The inhibition was 94.5%.

`COc1ccc(-c2oc3ccc(-c4cc(OC)c(OC)c(OC)c4)cc3c2C#Cc2ccccn2)cc1` was tested. Which inhibition did it give?
The inhibition was 26.8%.

How did the inhibition turn out when `COc1ccc(-c2cc(C(=O)Nc3ccccc3N3CCOCC3)c3ccccc3n2)cc1OC` was run?
Its inhibition is 2.08%.

With `COc1ccc(CN(C)C(=O)C(Cc2ccccc2)NC(=O)c2ccccc2)cc1F` (stereo not given) as the compound, how does the inhibition read?
The inhibition was 99.1%.

How did the inhibition turn out when `CC(C)n1nc(C(=O)Oc2cc(Cl)ccc2Cl)c2ccccc2c1=O` was run?
The inhibition was 98.6%.

For `CN(C)S(=O)(=O)c1cccc(NC(=O)CSc2cccc3cccnc23)c1`, which inhibition is on record?
Its inhibition is 99.3%.

With `CC(=O)Nc1ccc(S(=O)(=O)N(Cc2cccnc2)Cc2cc3ccccc3[nH]c2=O)cc1` as the compound, how does the inhibition read?
Its inhibition is 11.2%.

`Cc1cccc(CN2C(=O)/C(=C\c3ccc(C(=O)NCCN4CCOCC4)cc3)Sc3ccccc32)c1` was tested. Which inhibition did it give?
Its inhibition is 102%.

Which inhibition does the source give for `COc1cccc(-c2sc3ccc(OC)cc3c2-c2ccc(OCCN(C)C)cc2)c1` here?
Its inhibition is 94.3%.

Which inhibition does the source give for `CN(C)CCCN(C(=O)c1ccc(S(=O)(=O)N(C)Cc2ccccc2)cc1)c1nc2cc3c(cc2s1)OCO3` here?
Its inhibition is 100%.
